# Hits are enriched below; roughly 6.6% of the tested compounds scored in any of these assays.
# TGFb SMAD3 inh: TGF-b pathway inhibition | HepG2 CAGA-GFP TGF-b/SMAD3 reporter, GFP fluorescence, 18 h; TGF-beta stimulated, 500 pg/mL final | Potency, µM (doses to about 46.1 µM), for the others: at the top dose activity, negative = inhibition, usual class: inhibitors | 410,000 compounds, 1.2% hits | AID 588855; note: % is set by controls: 0 for no effect and ±100 for the full control effect; nearly all actives have a fitted effect of over 65% in size
#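 Per well, imaged GFP fluorescence of HEPG2 CAGA-GFP cells gives the signal; cells get compound, then TGF-beta (500 pg/mL final), 18 h at 37 degrees C; %Activity versus -TGF-beta and +DMSO controls.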
# HepG2 tox: kills HepG2 cells in TGF-b inhibitor counter-screen. HepG2 CAGA-GFP viability, ATP luminescence, 18 h. AID 588856. Potency, µM (top dose mostly 46.1 µM), for the others: top-dose activity change, negative = cytotoxicity, most hits filed as cytotoxic. 410,000 compounds, 0.76% hits
#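 HepG2 CAGA-GFP cells (1000/well, DMEM with 1% FBS) received compound, then TGF-beta at 500 pg/mL final, and were incubated 18 hours at 37 degrees C. Viability was read by CellTiter-Glo luminescence. Media-only wells were set as complete cell-killing and DMSO as no toxicity.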
# KB-V1 cytotox: KB-V1 MDR subline cytotoxicity; KB-V1 MDR cells viability, CellTiter-Glo, 72 h; Potency, µM (top dose mostly 46.1 µM), actives largely listed as cytotoxic; 400,000 compounds, 3.4% hits; note: % is set by controls: 0 for no effect and ±100 for the full control effect; nearly all actives have a fitted effect of over 60% in size
#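 KB-V1 cells (P-gp-expressing MDR subline of KB-3-1) in phenol-red-free DMEM with 10% FBS were exposed to library compounds over a concentration series for 72 h at 37 degrees C. Viability read by CellTiter-Glo luminescence; concentration-effect curves fitted after normalization.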
# HT1080 IDH1KD tx: HT-1080 IDH1 knockdown cell toxicity (counter line) | HT-1080 IDH1 knockdown viability, ATP luminescence, 48 h | Potency, µM (series often up to 46.1 µM), for the others: at the highest dose activity, negative = toxicity, usual class: cytotoxic | 360,000 compounds, 2% hits;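 note: 0% = DMSO wells and -100% = cell-free medium wells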
#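 CellTiter-Glo luminescence after 48 h compound exposure at 37 degrees C of IDH1-knockdown HT-1080 cells in 5% FBS RPMI. %Activity scaled between DMSO wells and cell-free media wells, with curves fitted and assigned curve classes.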
# KB-3-1 tox: KB-3-1 parental cell cytotoxicity. KB-3-1 viability, CellTiter-Glo ATP luminescence, 72 h. Potency, µM (doses to about 46.1 µM), hits mostly cytotoxic. 400,000 compounds, 1.4% hits. AID 1347075; note: % is set by controls: 0 for no effect and ±100 for the full control effect; nearly all actives have a fitted effect of over 60% in size
#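 Cells are dispensed, compounds pinned in, plates held at 37 °C for 72 h, then CellTiter-Glo is added and luminescence read after 10 minutes. Cell line: parental KB-3-1 in phenol-red-free DMEM, 10% FBS.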
# HT1080NT lethal: kills 2HG-producing HT-1080-NT fibrosarcoma cells; HT-1080-NT fibrosarcoma viability, CellTiter-Glo ATP luminescence, 48 h; Potency, µM (highest dose often 46.1 µM), for the others: top-dose activity, negative = less viability, hits mostly cytotoxic; 360,000 compounds, 1.6% hits; AID 686970;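 note: NT is the 2HG producing partner of a matched IDH1 knockdown line; 0% = DMSO-treated cells and -100% = media-only wells without cells; nearly all actives have a fitted effect of over 55% in size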
#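 750 cells/well, RPMI + 5% FBS; 2 h settle, compound pin-transfer, 48 h at 37 degrees C. CellTiter-Glo 10 min RT, luminescence. Normalized to DMSO and media-only wells.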
# Starred values were filed as active, the others as inactive; i = inactive; u = inconclusive; x = not tested or not shown. Calls come from the whole dose curve; as a rule, active = well fitted curve in the direction sought with a large enough effect; inconclusive = small, poorly fitted or top-dose-only effect, or another doubt; inactive = no such curve, though single readings can be large; an effect the other way counts as inactive or inconclusive. Potency is the fitted concentration of half-maximal effect.
SMILES,TGFb SMAD3 inh,HepG2 tox,KB-V1 cytotox,HT1080 IDH1KD tx,KB-3-1 tox,HT1080NT lethal
Cc1cc(C)nc(SCC(=O)Nc2ccc(S(=O)(=O)NC(C)(C)C)cc2)n1,8%,-2%,21µM*,u,i,-12%
COc1ccc(NC(=O)CSc2nc3c(oc4ccccc43)c(=O)n2-c2ccc(C)c(C)c2)cc1,-30%,-2%,i,x,i,x
COc1ccccc1NS(=O)(=O)c1ccc2c(c1)OCCO2,-1%,-2%,i,0%,i,1%
CC(C)(C)c1ccc(OCCC(=O)Nc2cccc(S(=O)(=O)N3CCCCC3)c2)cc1,u,-14%,21µM*,u,u,-29%
COc1ccc(S(=O)(=O)N(C)C)cc1NC(=O)c1ccc(OCC2CCCO2)cc1 (stereo not drawn),-13%,-14%,i,-5%,i,-7%
CCN(CC)CCNC(=S)Nc1ccc2nc(N3CCN(C)CC3)cc(C)c2c1,13%,-4%,i,-20%,i,u
Cc1cc(-c2ccc(S(=O)(=O)Nc3ccc(C#N)cc3)s2)on1,-5%,-6%,i,-4%,i,1%
CC(=O)Nc1ccc(NC(=O)COC(=O)c2ccccc2OCc2cccc(Br)c2)cc1,-5%,8%,i,x,i,x
Cc1cc(-c2nnc3n2CCCCC3)c(C)n1-c1ccccc1,8%,12%,21µM*,1%,u,2%
Cc1coc2cc3oc(=O)c(CCC(=O)NCc4ccc(Cl)cc4)c(C)c3cc12,3%,-27%,u,x,i,x
COc1cccc2c1Oc1ncccc1N(C(=O)CCC(=O)NCCC(C)C)C2,-7%,10%,i,x,i,x
COc1ccccc1C1Nc2c(sc3nc(C)cc(C)c23)C(=O)N1c1ccccc1 (stereo not drawn),-2%,-40%,x,x,x,x
COC(=O)[C@@]12C[C@@H](CC(=O)NCc3ccccc3)C(=O)N(Cc3ccccc3)C1=CCC(C)(C)C2,x,x,21µM*,-21%,u,u
O=S(=O)(c1ccc(NC(=S)N/N=C/c2ccc(O)c(O)c2)cc1)N1CCOCC1,u,-14%,i,-3%,i,-4%
O=[N+]([O-])c1cc(-c2ccccc2)cc([N+](=O)[O-])c1O,u,-21%,21µM*,u,16µM*,18µM*
CCCc1cc(=O)[nH]c(Nc2cc(Cl)cc(Cl)c2)n1,u,-65%,u,x,u,x
O=C(CCn1c(=O)c2cccn2c2cccnc21)N1CCN(c2cccc(C(F)(F)F)c2)CC1,11µM*,-42%,x,x,x,x
Cc1ccc(-c2cc(C(=O)NCc3ccccn3)c3ccccc3n2)cc1C,-46%,-39%,15µM*,u,u,u
CCN(C(=O)COc1ccc(C)cc1OC)c1cccc2ccccc12,u,-6%,12µM*,u,i,-21%
Cc1cc(=O)n(CC(=O)N2CCCc3ccccc32)c2c1c(C)nn2-c1cccc(F)c1,8%,4%,i,x,i,x
COC(=O)c1sccc1-c1ccc(C(=O)Nc2ccccc2)o1,2%,0%,13µM*,14%,u,u
COc1ccc(C(CNc2ncnc3sc(C)c(C)c23)N(C)C)cc1 (stereo not drawn),-4%,-27%,10µM*,1%,u,-2%
O=C1NC(c2ccccc2)=C(c2nc3ccccc3s2)C(c2ccc(O)cc2)N1 (stereo not drawn),u,-81%,u,5.6µM*,i,7.9µM*
CCOc1cc(S(=O)(=O)Nc2cc(C)cc(C)c2)ccc1Cl,22µM*,-101%,i,u,i,u
O=C(NCc1cccnc1)c1ccc(NC(=O)c2ccc([N+](=O)[O-])cc2)cc1,-15%,-4%,i,15µM*,i,u
CCn1nc(C)cc1C(=O)Sc1cccc(Cl)c1,u,-34%,i,u,i,18µM*
Cc1ccc(S(=O)(=O)c2nc(-c3ccccc3F)oc2N2CCCCC2)cc1,u,-4%,u,x,i,x

# Compound activity from PubChem.
